Source: PubChem BioAssay
IL1B secr inh = inflammasome signaling inhibition, IL-1 beta readout. THP-1 LPS/ATP IL-1B secretion, AlphaLISA, 16 h; hits give low values. activity change, % at 57.5 µM. 360,000 compounds, 4.7% hits. AID 743279; in the data active means activity change below about -50%; inconclusive means mostly about -30% to -49%
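THP-1 cells pretreated 1 hr with compounds (up to 57.5 uM final), then stimulated with LPS (250 ng/mL final) plus ATP (1.25 mM final); secreted IL-1B measured by AlphaLISA after 16 hr, decreased signal indicating inhibition.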
VP16 counter = Gal4-VP16 reporter inhibition counter-screen | Drosophila S2 Gal4-VP16 UAS-luciferase, luminescence, 20 h | Potency, µM (series often up to 53.6 µM), most hits filed as inhibitors | 310,000 compounds, 3.5% hits | AID 2546;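 further: Gal4-VP16 expression switched on by copper sulfate through the metallothionein promoter; nearly all actives have a fitted effect of over 50% in size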
LDHA block = inhibitors of human lactate dehydrogenase A | 480,000 compounds, 0.15% hits | activity change, % (values are at about 110 or 230 µM) | purified LDHA, NADH/diaphorase-resazurin fluorescence; hits give low values | AID 1347041 | P00338; in the data active means activity change below about -30%; inconclusive means mostly about -25% to -30%
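Human LDH5 at 2 nM final in Tris HCl pH 7.4 with 0.06 mM NADH and 0.2 mM pyruvate, reacted 5 minutes at room temperature. Remaining NADH coupled via diaphorase/resazurin; resorufin fluorescence read at 0 and 20 minutes, normalized to enzyme-free and DMSO wells.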
RORgamma inh = ROR gamma (mouse) transcription inhibition; 310,000 compounds, 5.4% hits; P51450; Potency, µM (highest dose often 53.6 µM), usual class: inhibitors; Drosophila S2 Gal4-RORgamma UAS-luciferase reporter, 20 h; further: nearly all actives have a fitted effect of over 60% in size
Target sequence (P51450 whole entry, looked up, the tested form may be a part): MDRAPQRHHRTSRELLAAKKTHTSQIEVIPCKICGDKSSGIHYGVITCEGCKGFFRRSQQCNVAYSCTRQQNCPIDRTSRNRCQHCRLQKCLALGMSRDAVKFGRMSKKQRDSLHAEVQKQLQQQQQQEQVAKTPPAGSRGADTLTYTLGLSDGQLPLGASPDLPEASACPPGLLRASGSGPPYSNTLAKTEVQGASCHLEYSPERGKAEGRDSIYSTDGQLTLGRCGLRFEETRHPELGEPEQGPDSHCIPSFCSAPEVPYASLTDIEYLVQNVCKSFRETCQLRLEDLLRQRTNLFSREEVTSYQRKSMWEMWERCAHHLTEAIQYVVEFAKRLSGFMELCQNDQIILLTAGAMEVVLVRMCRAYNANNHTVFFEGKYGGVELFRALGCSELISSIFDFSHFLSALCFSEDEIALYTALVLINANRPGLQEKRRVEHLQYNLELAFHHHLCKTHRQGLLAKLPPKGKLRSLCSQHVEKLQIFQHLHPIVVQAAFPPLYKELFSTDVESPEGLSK
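In this cell-based reporter format, copper sulfate (700 uM final) drives Gal4–ROR gamma fusion expression from a metallothionein promoter in Drosophila Schneider cells; compounds preincubated 1 hr, reporter read after 20 hr at ambient temperature.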
DT40 TDP1 CPT = DT40-hTDP1 cell growth loss with CPT; chicken DT40 Tdp1-/-;hTDP1 cells + 20 nM CPT, ATP luminescence, 48 h; Potency, µM (series often up to 46.2 µM), most hits filed as inhibitors; 420,000 compounds, 12% hits; AID 686979; further: nearly all actives have a fitted effect of over 55% in size
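Chicken DT40 Tdp1-/- cells complemented with human TDP1, 400 cells/well, exposed to compounds plus 20 nM camptothecin for at least 48 h at 37 C; viability read as ATP content by CellTiter-Glo luminescence.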
TDP1 cell noCPT = qHTS for Inhibitors of human tyrosyl-DNA phosphodiesterase 1 (TDP1): qHTS in cells in absence of CPT; DT40 Tdp1-/- hTDP1 cells, no CPT, ATP luminescence, 48 h; Potency, µM (doses to about 46.2 µM), hits mostly inhibitors; 420,000 compounds, 15% hits; AID 686978, 2013; further: nearly all actives have a fitted effect of over 55% in size
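Cells were dispensed at 400 per well, compounds added by pin tool, plates incubated ≥48 hr at 37 °C, then CellTiter-Glo added for 30 min at room temperature before luminescence reading. Line: DT40 Tdp1-/- complemented with hTDP1; camptothecin omitted.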
Numbers stand for hits; i = inactive; ? = inconclusive; nt = no result given. In the library only some 18% were active in any assay of this set; here they are far more common. Unless noted, the call rests on the fitted dose curve; in most records, active means well fitted curve in the direction sought with a large enough effect; inconclusive means small, poorly fitted or top-dose-only effect, or another doubt; inactive means no such curve, though single readings can be large; an effect the other way counts as inactive or inconclusive.

SMILES | IL1B secr inh | VP16 counter | LDHA block | RORgamma inh | DT40 TDP1 CPT | TDP1 cell noCPT
CCOC(=O)c1cc(S(=O)(=O)Nc2ccc(CC)cc2)[nH]n1 | nt | nt | i | nt | nt | nt
Cn1cnc2c(N/N=C/c3cccs3)ncnc21 | -91.1 | ? | i | i | ? | ?
CC1=CC(C)(C)n2c(O)c(N=N)c3cc(C)cc1c32 | -60 | i | i | i | ? | 23µM
CC(=O)C1=C(C)OC(N)=C(C#N)C1c1cccc([N+](=O)[O-])c1 (stereo not given) | i | i | i | i | ? | ?
CCOC(=O)c1[nH]cnc1N=Nc1c(O)ccc2ccccc12 | i | i | i | i | 5.2µM | 5.8µM
CCC(=O)Nc1ccc(C(=O)CSc2nnc(C3CC3)n2Cc2ccccc2)cc1 | nt | nt | i | nt | nt | nt
COc1ccc(C2CC(=O)c3c([nH]c(C(=O)OC(C)C)c3C)C2)cc1OC (stereo not given) | i | i | i | i | 23.1µM | 20.6µM
CC(C)(C)NNC(=S)Nc1ccc(S(=O)(=O)N2CCOCC2)cc1 | i | ? | i | 5.6µM | i | ?
COc1ccc(NS(=O)(=O)c2ccc(S(=O)(=O)N3CCOCC3)cc2)cc1 | i | i | i | i | ? | 16µM
O=C(Nc1cccc(S(=O)(=O)N2CCOCC2)c1)c1cc(S(=O)(=O)N2CCOCC2)c(Cl)cc1Cl | i | nt | i | nt | 15µM | ?
COc1cccc(C2=NS(=O)(=O)N(C)C(C(=O)Nc3ccccc3SC)=C2)c1 | nt | nt | i | nt | 16.4µM | ?
COc1cc(C(=O)O/N=C(\C)c2ccc(Cl)cc2)cc(OC)c1OC | nt | nt | i | nt | nt | nt
Cc1ccc(C(=O)NC(=S)Nc2cc(C(F)(F)F)ccc2Cl)cc1 | i | i | i | 10µM | i | i
Cc1nnc(N/N=C/c2ccco2)n1N | i | 12.6µM | i | 11.2µM | i | i
COC(=O)c1ccc(C)c(NS(=O)(=O)c2c(C)nn(C)c2C)c1 | nt | nt | i | nt | nt | nt
Cc1c(Cl)cccc1NC(=O)CCC(=O)NNC(=O)C1CCCCC1 | nt | nt | i | nt | nt | nt
CC(C)(C)c1ccc(C2CC2C(=O)N/N=C\c2ccc[nH]2)cc1 (stereo not given) | -61 | 6.3µM | i | 10µM | ? | ?
CCS(=O)(=O)N1CCc2cc(C(=O)COc3ccc(C(=O)c4ccc(F)cc4)cc3)ccc21 | nt | nt | i | nt | nt | nt
CC(C(=O)Nc1ccccc1Cl)n1nc(-c2ccccc2)ccc1=O (stereo not given) | nt | nt | i | nt | nt | nt
COc1ccc(N2CCN(CCCn3c(=S)[nH]c4ccccc4c3=O)CC2)cc1 | i | ? | i | 6.31µM | ? | ?
O=C(Nc1cccc(Cl)c1)OCCOC(=O)Nc1cccc(Cl)c1 | ? | nt | i | nt | ? | 21µM
Cc1[nH]n(-c2ccccc2)c(=S)c1C=Nc1ccc([N+](=O)[O-])cc1 | i | 7.1µM | i | 3.2µM | 13µM | 23µM
C/C(=N\NC(=O)c1ccc(N2CCCC2=O)cc1)c1ccc(O)cc1O | i | i | i | i | 4.6µM | 3.7µM
Cc1ccc(S(=O)(=O)N2CCCCC2)cc1C(=O)N(C)CCOc1ccccc1 | i | i | i | i | i | i
O=C(/C=C/c1ccccc1)NC(=S)Nc1ccccc1O | -63 | ? | i | ? | ? | 21µM
SMILES | IL1B secr inh | VP16 counter | LDHA block | RORgamma inh | DT40 TDP1 CPT | TDP1 cell noCPT
COc1ccc(/C=C2\N=C(SC)N(C)C2=O)cc1 | i | i | i | i | i | i
Cc1cc(=O)oc(C)c1C(=O)N1CCN(c2ccc(F)cc2)CC1 | i | i | i | i | i | i
Cc1nc(SCC(=O)Nc2oncc2-c2ccccc2)[nH]c(=O)c1C | nt | nt | i | nt | nt | nt
C=CCOc1cccc(C(=O)Nc2ncn[nH]2)c1 | i | ? | i | 22µM | i | i
CC(C)Cn1nc(C(=O)NCc2cccc(CN(C)C)c2)c2ccccc2c1=O | nt | nt | i | nt | nt | nt
C/C(=N\NC(=O)c1ccccc1)c1ccccc1Br | i | 6.3µM | i | 3.5µM | 0.82µM | 0.65µM
COc1ccccc1Nc1nc(C)c(C(=O)Nc2ccccc2)s1 | -52.7 | i | i | i | 14.6µM | ?
CC(=O)c1cccc(NS(=O)(=O)c2cc3c(cc2C)N(C(C)=O)CCO3)c1 | i | i | i | i | ? | ?
Cc1ccc(SCc2c(-c3ccccc3)nn(C)c2Cl)cc1 | i | i | i | i | ? | 16.4µM
N#Cc1ccccc1CN1CCN(c2oc(C3CC3)nc2C#N)CC1 | nt | nt | i | nt | nt | nt
COc1ccc(CNC(=O)C2Cc3c(-c4cccc(F)c4)ccnc3O2)cc1OC (stereo not given) | i | nt | i | nt | 8.2µM | ?
CCN1CCC(N(Cc2ccc3c(c2)OCO3)C(=O)Nc2cc(Cl)ccc2C(=O)OC)CC1 | nt | nt | i | nt | 13µM | 7.31µM
Nn1cnc2ccccc21 | nt | nt | i | nt | nt | nt
CC(=O)N1CCC2(CC1)Oc1ccc(Br)cc1C1CC(c3ccccn3)=NN12 (stereo not given) | nt | nt | i | nt | nt | nt
COc1ccc(-c2cc(C(=O)NCc3ccc(F)cc3)[nH]n2)c(C)c1 | i | nt | i | nt | 18µM | ?
CCCCn1c(CCC(=O)NCc2ccc(OC)cc2)nc2c1c(=O)[nH]c(=O)n2CCCC | nt | nt | i | nt | nt | nt
Nc1c(C(=O)Nc2ccc3c(c2)OCCO3)nnn1CCc1ccccc1 | i | i | i | ? | 4.61µM | 3.26µM
O=C(c1cc(F)ccc1F)C1CCCN(C(=O)CCc2cnccn2)C1 (stereo not given) | i | i | i | i | i | i
COc1cc(-c2nc(Cn3nnc(C(=O)Nc4cc(C)cc(C)c4)c3C)c(C)o2)cc(OC)c1OC | nt | nt | i | nt | ? | 12µM
CCn1c(SCC(=O)Nc2ccc(OC)cc2)nc2nc3c(cc2c1=O)CCCC3 | -82.5 | i | i | i | ? | 23.1µM
O=[N+]([O-])c1ccc(CON=C2CCC3(CC2)OCCO3)cc1 | nt | nt | i | nt | nt | nt
CC(=O)c1ccc(NC(=O)c2sc3nc(N4CCOCC4)c4c(c3c2N)CC(C)(C)OC4)cc1 | nt | nt | i | nt | nt | nt
CN(Cc1ccccc1)C(=O)c1cccc(-c2cnc3ccccc3c2)c1 | nt | nt | i | nt | nt | nt
